KB-V1 cytotox = qHTS assay for MDR1-selective chemotherapeutics: Primary screen using the drug-selected MDR subline cells KB-V1. KB-V1 MDR cells viability, CellTiter-Glo, 72 h. Potency, µM (titrated, usually from 46.1 µM), usual class: cytotoxic. 400,000 compounds, 3.4% hits; note: nearly all actives have a fitted effect of over 60% in size
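Cytotoxicity via CellTiter-Glo luminescence after 72 h compound exposure at 37 degrees C. Cells: drug-selected KB-V1 line, DMEM phenol-red free plus 10% FBS. Compounds tested at multiple concentrations; normalized data fitted to concentration-effect curves.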
SW480 rerep = A quantitative high throughput screen for small molecules that induce DNA re-replication in SW480 colon adenocarcinoma cells. 340,000 compounds, 1.8% hits. AID 624297, 2012. Potency, µM (doses to about 46.1 µM), hits mostly activators. SW480 DNA re-replication, Hoechst DNA content imaging, 48 h; note: nearly all actives have a fitted effect of over 55% in size
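Readout is total intensity of Hoechst-stained nuclei, excited at 405 nm and collected at 500-530 nm. Compound treatment lasted 48 hr at 37 C in 5% CO2 before staining.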
HT1080 IDH1KD tx = qHTS for induction of synthetic lethality in tumor cells producing 2HG: qHTS for the HT-1080-IDH1KD cell line. HT-1080 IDH1 knockdown viability, ATP luminescence, 48 h. Potency, µM (series often up to 46.1 µM), usual class: cytotoxic. 360,000 compounds, 2% hits
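In this qHTS, HT-1080 cells depleted of IDH1 are exposed for 48 h at 37 °C to compound titrations. Toxicity is scored from CellTiter-Glo luminescence, with DMSO as full viability and medium alone as none.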
MCF10A rerep = A quantitative high throughput screen for small molecules that induce DNA re-replication in MCF 10a normal breast cells; MCF 10A DNA re-replication, Hoechst nuclear intensity, 48 h; Potency, µM (titrated, usually from 46.1 µM), most hits filed as activators; 350,000 compounds, 2.9% hits; note: nearly all actives have a fitted effect of over 50% in size
KB-3-1 tox = qHTS assay for MDR1-selective chemotherapeutics: Primary screen using the parental adenocarcinoma cell KB-3-1 | KB-3-1 viability, CellTiter-Glo ATP luminescence, 72 h | AID 1347075, 2019 | 400,000 compounds, 1.4% hits | Potency, µM (doses to about 46.1 µM), usual class: cytotoxic; note: nearly all actives have a fitted effect of over 60% in size
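Viability of parental KB-3-1 cells, measured by CellTiter-Glo luminescence, followed a 72 h incubation at 37 °C with pinned compounds in phenol-red-free DMEM containing 10% FBS.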
HT1080NT lethal = qHTS for induction of synthetic lethality in tumor cells producing 2HG: qHTS for the HT-1080-NT fibrosarcoma cell line; HT-1080-NT fibrosarcoma viability, CellTiter-Glo ATP luminescence, 48 h; Potency, µM (highest dose often 46.1 µM), hits mostly cytotoxic; 360,000 compounds, 1.6% hits; AID 686970, 2013;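 note: NT is the 2HG producing partner of a matched IDH1 knockdown line; nearly all actives have a fitted effect of over 55% in size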
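Viability by CellTiter-Glo luminescence after 48 h compound exposure at 37C of HT-1080-NT cells (750/well, RPMI, 5% FBS). % activity scaled between DMSO wells and medium-only wells, then curve-fitted and categorized by curve class.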
Large screens that a line does not name were inactive. In the library only some 7.9% were active in any assay of this set; here they are far more common. Calls come from the whole dose curve; as a rule, active = well fitted curve in the direction sought with a large enough effect; inconclusive = small, poorly fitted or top-dose-only effect, or another doubt; inactive = no such curve, though single readings can be large; an effect the other way counts as inactive or inconclusive.

O=c1/c(=C\c2cccc(O)c2)sc2nc(-c3ccccc3)c(-c3ccccc3)n12	MCF10A rerep 4.6µM, HT1080NT lethal inconclusive
Cc1cccc2[nH]c3c(N4CCC5(CC4)OCCO5)ncnc3c12	KB-V1 cytotox inconclusive, SW480 rerep inconclusive, HT1080 IDH1KD tx 18µM, MCF10A rerep inconclusive, HT1080NT lethal inconclusive
Oc1ccccc1Oc1c(F)c(F)nc(N2CCCC2)c1F	MCF10A rerep inconclusive
O=C(CSc1nc2c(c(=O)[nH]1)CCC2)Nc1cc(C(F)(F)F)ccc1Cl	none (no result: SW480 rerep, HT1080 IDH1KD tx, MCF10A rerep, HT1080NT lethal)
CCC(=O)N1CCN(c2ccc(NC(=O)c3ccc(Br)o3)cc2)CC1	SW480 rerep 21µM
COc1ccccc1CNC(=O)c1ccc(S(=O)(=O)N2CCCC2)cc1	none
CCc1nnc2c(NCc3ccc(F)cc3)nc3ccccc3n12	none (no result: SW480 rerep, HT1080 IDH1KD tx, MCF10A rerep, HT1080NT lethal)
Cc1cccn2c(=O)c(C=O)c(N3CCSCC3)nc12	SW480 rerep 5.8µM
CC(=O)Nc1ccc(-c2ccnc3c2CC(C)(C(=O)NCc2ccc(F)c(F)c2)O3)cc1 (centres undefined)	HT1080 IDH1KD tx 15µM, KB-3-1 tox 8.2µM, HT1080NT lethal inconclusive (no result: SW480 rerep, MCF10A rerep)
COc1ccc(CNC(=O)c2cccc(C)c2[N+](=O)[O-])cc1	KB-V1 cytotox 23µM
Cc1ccc(N2CC(C(=O)Nc3ncc([N+](=O)[O-])s3)CC2=O)cc1 (centres undefined)	HT1080NT lethal inconclusive
COc1ccc(C2CC(c3ccc(F)cc3)=NN2c2ccccc2)cc1OC (centres undefined)	KB-V1 cytotox inconclusive, SW480 rerep inconclusive, MCF10A rerep 16µM, KB-3-1 tox inconclusive
CC1=C(C(=O)Nc2ccc(C)cc2C)C(c2ccc(O)cc2)n2nc(SCC(=O)c3ccc(C)cc3)nc2N1 (centres undefined)	KB-V1 cytotox inconclusive (no result: SW480 rerep, HT1080 IDH1KD tx, MCF10A rerep, HT1080NT lethal)
O=C(NCc1ccccc1Br)c1cccs1	none (no result: SW480 rerep, MCF10A rerep)
Cc1ccc(CS(=O)(=O)c2ncc(Cl)c(C(=O)Nc3nnc(C(C)C)s3)n2)cc1	KB-V1 cytotox inconclusive, HT1080 IDH1KD tx 9.2µM, MCF10A rerep inconclusive, KB-3-1 tox inconclusive, HT1080NT lethal 21µM
O=C1CC(O)(C(F)F)Oc2ccc3ccccc3c21 (centres undefined)	none
Cc1cc(C(=O)NCCc2ccc(Cl)cc2)c2c(C)nn(-c3cccc(F)c3)c2n1	none (no result: SW480 rerep, HT1080 IDH1KD tx, MCF10A rerep, HT1080NT lethal)
O=C1C=C(N2CCOCC2)c2cccc3cccc1c23	KB-V1 cytotox inconclusive (no result: SW480 rerep, MCF10A rerep)
CCOc1ccc(NC(=O)Cn2c(=O)n(CC3CCC(C(=O)NCCc4ccccc4)CC3)c(=O)c3ccccc32)cc1 (centres undefined)	KB-V1 cytotox inconclusive (no result: SW480 rerep, HT1080 IDH1KD tx, MCF10A rerep, HT1080NT lethal)
CCCCc1cc(=O)oc2cc(C)c3c(C)coc3c12	none (no result: SW480 rerep, HT1080 IDH1KD tx, MCF10A rerep, HT1080NT lethal)
CCOC(=O)c1c(C)[nH]c(-c2csc(C)n2)c1C	KB-V1 cytotox inconclusive
O=C(/C=C/c1ccc(Cl)cc1)N1CCN(c2ccc([N+](=O)[O-])c(N3CCOCC3)c2)CC1	KB-V1 cytotox 2.31µM, KB-3-1 tox inconclusive
O=C(NN=Cc1c(O)ccc2ccccc12)C1CC1	KB-V1 cytotox inconclusive, SW480 rerep inconclusive, HT1080 IDH1KD tx 12µM, KB-3-1 tox inconclusive, HT1080NT lethal inconclusive
N#Cc1ccc(CSc2nnc(Cc3cccs3)n2Cc2ccco2)cc1	KB-V1 cytotox inconclusive
CCOC(=O)c1c(-c2ccccc2)csc1NC(=O)/C(C#N)=C/c1ccc(O)c(OC)c1	SW480 rerep inconclusive, MCF10A rerep 21µM, HT1080NT lethal inconclusive
Cc1nc2ccccc2n1Cc1ccc(Cl)cc1	KB-V1 cytotox 7.3µM, SW480 rerep inconclusive, HT1080 IDH1KD tx inconclusive, MCF10A rerep inconclusive, KB-3-1 tox inconclusive, HT1080NT lethal inconclusive
CCOC(=O)c1ccc(Nc2c(-c3ccc(OC)cc3)nc3nc[nH]n23)cc1	none (no result: SW480 rerep, HT1080 IDH1KD tx, MCF10A rerep, HT1080NT lethal)
CCOC(=O)c1cccc(NS(=O)(=O)c2cc(Br)cc3c2N(C(=O)C2CC2)CC3)c1	KB-3-1 tox 21µM (no result: SW480 rerep, HT1080 IDH1KD tx, MCF10A rerep, HT1080NT lethal)
C=C1C(=O)[C@]23C[C@H]1CC[C@H]2[C@]1(C)[C@@H](OC(C)=O)CC[C@@](C)(C(=O)O)[C@H]1C[C@@H]3OC(C)=O	HT1080 IDH1KD tx 6.51µM, KB-3-1 tox inconclusive, HT1080NT lethal 6.51µM (no result: SW480 rerep, MCF10A rerep)
O=C(Nc1ccc(N2CCN(C(=O)c3ccco3)CC2)c(Cl)c1)c1cc2ccccc2o1	SW480 rerep inconclusive, HT1080 IDH1KD tx 15µM, MCF10A rerep 9.2µM, KB-3-1 tox inconclusive, HT1080NT lethal inconclusive
CCOC(=O)C1=CCN(S(=O)(=O)c2ccccc2Cl)C1c1cccc(C)c1 (centres undefined)	KB-V1 cytotox inconclusive (no result: SW480 rerep, MCF10A rerep)
Cc1cccc(C)c1NC(=O)Cn1c(SCC(=O)NCc2ccccc2)nc2ccccc21	none (no result: SW480 rerep, HT1080 IDH1KD tx, MCF10A rerep, HT1080NT lethal)
COc1cccc(-c2cnc3c(NC=O)cc(-c4ccccc4)cn23)c1	KB-V1 cytotox 7.3µM, HT1080 IDH1KD tx 2.6µM, KB-3-1 tox 5.2µM, HT1080NT lethal 5.8µM (no result: SW480 rerep, MCF10A rerep)
CS(=O)(=O)N1CCN(Cc2cc3nc(-c4cccc5[nH]ncc45)nc(N4CCOCC4)c3s2)CC1	KB-V1 cytotox inconclusive, KB-3-1 tox 5.01µM (no result: SW480 rerep, HT1080 IDH1KD tx, MCF10A rerep, HT1080NT lethal)
Cc1cccc(NC(=O)/C(C#N)=C/c2cn(CC(=O)NCc3ccco3)c3ccccc23)c1C	KB-V1 cytotox inconclusive, SW480 rerep inconclusive, MCF10A rerep inconclusive, KB-3-1 tox inconclusive
Cc1ccc(-n2c(=O)c3c(c4cc(C)ccc4n3C)n(CC(=O)NCCC3=CCCCC3)c2=O)cc1	none (no result: SW480 rerep, HT1080 IDH1KD tx, MCF10A rerep, HT1080NT lethal)
Cc1cnc(NC(=O)CCc2ccccc2)s1	SW480 rerep 13µM, HT1080 IDH1KD tx inconclusive, MCF10A rerep 10µM, KB-3-1 tox inconclusive, HT1080NT lethal inconclusive
C[C@H]1c2cccc(O)c2C(O)=C2C(=O)C3(O)C(O)=C(C(N)=O)C(=O)[C@@H](N(C)C)[C@@H]3[C@@H](O)[C@@H]21 (some centres undefined)	SW480 rerep inconclusive, HT1080 IDH1KD tx inconclusive, HT1080NT lethal inconclusive
Cc1cccc(C)c1NC(=O)C(c1ccccc1OC(F)(F)F)N1CCN(C)CC1 (centres undefined)	KB-V1 cytotox inconclusive (no result: SW480 rerep, MCF10A rerep)
Cc1ccc(O)c(/C=N/NC(=O)CN2CCCC2)c1	KB-V1 cytotox inconclusive, HT1080 IDH1KD tx inconclusive
O=c1oc2ccccc2c(Nc2cccc(O)c2)c1[N+](=O)[O-]	MCF10A rerep 18.4µM
Fc1ccccc1CNc1ncnc2sccc12	HT1080 IDH1KD tx inconclusive
COc1ccc(C(=O)/C=C/C(=O)N(Cc2ccc(F)cc2)C(C(=O)NC2CCCCC2)c2ccncc2)c(O)c1 (centres undefined)	KB-V1 cytotox 0.731µM, SW480 rerep inconclusive, KB-3-1 tox inconclusive
CCN1CCn2c3c(c4cc(Cl)ccc42)CCCC31 (centres undefined)	HT1080 IDH1KD tx inconclusive
CCOC(=O)C1=CCN(S(=O)(=O)c2ccccc2C)C1c1cccc(C)c1 (centres undefined)	none (no result: SW480 rerep, MCF10A rerep)
